# Test results published in PubChem BioAssay AID1434 (Sanford-Burnham Center for Chemical Genomics, 2008).
# Out of some 220,000 compounds screened, about 1,600 (0.73%) were called active.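 How the source made its calls: active means mean inhibition across duplicate retests at 20 µM reaching about 50% (limit read from the data); inactive means the rest, inconclusive results apart.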 Only a selection was taken, and actives are over-represented in it overall.
# Molecular target: Runt-related transcription factor 1 (Homo sapiens) + Core-binding factor subunit beta (Homo sapiens) (UniProt Q01196+Q13951)
# Sequence (Q01196 whole entry, looked up, the tested form may be a part): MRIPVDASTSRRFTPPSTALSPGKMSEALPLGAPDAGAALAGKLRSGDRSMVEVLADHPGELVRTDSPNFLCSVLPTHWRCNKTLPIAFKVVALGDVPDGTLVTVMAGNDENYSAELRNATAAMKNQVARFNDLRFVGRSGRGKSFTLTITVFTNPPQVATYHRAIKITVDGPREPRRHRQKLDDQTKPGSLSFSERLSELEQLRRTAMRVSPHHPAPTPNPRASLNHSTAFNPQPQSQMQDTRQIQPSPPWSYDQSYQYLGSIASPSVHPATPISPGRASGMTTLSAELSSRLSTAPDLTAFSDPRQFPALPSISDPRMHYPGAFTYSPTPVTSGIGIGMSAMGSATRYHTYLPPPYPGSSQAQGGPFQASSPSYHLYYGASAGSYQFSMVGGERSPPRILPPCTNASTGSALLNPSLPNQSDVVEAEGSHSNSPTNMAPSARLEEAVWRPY
# Sequence (Q13951 whole entry, looked up, the tested form may be a part): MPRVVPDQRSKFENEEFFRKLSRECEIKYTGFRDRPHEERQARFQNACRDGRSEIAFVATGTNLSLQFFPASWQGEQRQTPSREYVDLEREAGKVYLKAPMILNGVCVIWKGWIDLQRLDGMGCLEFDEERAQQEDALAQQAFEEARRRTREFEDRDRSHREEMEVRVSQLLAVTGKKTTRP
# Test: disruptors of Runt domain/CBFb-SMMHC interaction – biochemical, FRET, Cerulean-Runt, Venus-CBFb-SMMHC, uHTS, primary screen (AID 1434);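 further: 0% = DMSO wells and 100% = wells with excess untagged CBFb-SMMHC; inhibitors lower the FRET ratio by blocking Runt binding to CBFb-SMMHC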
# Conditions: Cerulean-Runt/Venus-CBFb-SMMHC FRET ratio 530/480, 1 h, at 20 µM, stronger effect = higher value
Compound,inhibition,inhibition (retest duplicate average) [%]
N#Cc1c(C(F)(F)F)cc(-c2ccc(Cl)cc2)nc1SCC(=O)O,0.8% (inactive),–
Cc1ccc(NC(=O)C2(N3CCC3=O)CCCCC2)cc1,3.4% (inactive),–
CCCc1cc(=S)n2c([nH]c3ccccc32)c1C#N,81.2% (active),153
COc1ccc(CCNC(=O)c2ccco2)cc1,-1.4% (inactive),–
CCC(C)(C)n1nnnc1CN1CCN(c2nc3ccc(C)cc3cc2C#N)CC1,54% (active),79.1
Cc1nc(C(=O)Nc2ccc(Cl)cc2)sc1C1(C)CC(c2ccccc2)=NO1 (centres undefined),-2.6% (inactive),–
COCCn1c(=O)[nH]c2cc(C(=O)NCc3cccnc3)ccc2c1=O,-3.4% (inactive),–
CC(C)(C)c1ccc(/C=C2\Oc3c(ccc(O)c3CN3CCN(CCO)CC3)C2=O)cc1,90.1% (active),70.6
C/C(=N/OC(=O)c1c(-c2c(F)cccc2Cl)noc1C)c1cnccn1,0.1% (inactive),–
CCn1c(=N)c(S(=O)(=O)c2ccc(F)cc2)cc2c(=O)n3ccccc3nc21,-20.7% (inactive),–
CC(OC(=O)c1ccc(NS(=O)(=O)c2ccc3[nH]c(=O)[nH]c3c2)cc1)C(=O)Nc1cccc(Cl)c1Cl (centres undefined),-5.6% (inactive),–
CC(=O)c1sc(NC(=O)CCCOc2ccccc2C)nc1C,0% (inactive),–
Cc1[nH]c2ccccc2c1/C=N/NC(=O)CNC(=O)c1ccc2c(c1)OCO2,1.7% (inactive),–
CCCNC(=O)N1CCN(C(=O)NCCC)CC1,2.1% (inactive),–
Nc1c(C(=O)c2cccs2)sc2nsc(SCCN3CCCCC3)c12,-179% (inactive),–
COc1cccc(C(=O)c2cc3ccc(O)cc3oc2=O)c1,165% (active),194
CN1CCN(Cc2c(O)ccc3c2oc(=O)c2ccccc23)CC1,-13.8% (inactive),–
CCCCCCCN=C(C)c1ccccc1O,-0.5% (inactive),–
c1ccc(-c2cc3c(NCC4COc5ccccc5O4)ncnc3s2)cc1 (centres undefined),8.3% (inactive),–
Cc1cc(C)c2nc(N3CCCC3)c(C#N)cc2c1,65% (active),86.1
O=C(O)CC/C(=N\NC(=O)c1ccc(F)cc1)c1ccc(Br)cc1,-4.7% (inactive),–
COc1cccc(/C=C/c2ccc3ccccc3n2)c1OC(C)=O,-3.2% (inactive),–
CCc1ccc2oc(=O)cc(CN3CCCCC3C)c2c1 (centres undefined),-0.5% (inactive),–
CC(C)(C)c1ccc(C(=O)NCCn2c(N)c(C#N)c3nc4ccccc4nc32)cc1,114% (active),128

Compound,inhibition,inhibition (retest duplicate average) [%]
COc1ccc(OCCCn2cccc2/C=C2/C(=N)N3OC(C)=CC3=NC2=O)cc1,0.8% (inactive),–
CCOC(=O)C1CCN(CCC(=O)Nc2cccc(C)c2)CC1,0.1% (inactive),–
CC(C)n1c(-c2cccs2)nc2ccccc21,1.6% (inactive),–
COc1ccc(-c2nn(C)c(=O)c3ccccc23)cc1CNC(=O)C1CCCCC1,-3.9% (inactive),–
CCOC(=O)N1CC=C2C(C#N)=C(N)C(C#N)(C#N)[C@H](c3cccs3)[C@H]2C1,-18.3% (inactive),–
C=CCn1c(SCC(N)=O)nnc1-c1cc2c(s1)CCC(CC)C2 (centres undefined),-3.6% (inactive),–
NC(=O)c1c(NC(=O)CSc2nc(N)cc(=O)[nH]2)sc2c1CCCC2,-8.6% (inactive),–
COc1ccc(C2/C=C\CN(S(=O)(=O)c3cccs3)CC(=O)N2Cc2ccc(F)cc2)cc1 (centres undefined),2.2% (inactive),–
COc1ccc2oc(=O)c(C(=O)O)cc2c1,1.6% (inactive),–
COCCCn1c2nc3ccccc3nc2c2c(=O)n(Cc3ccc(Cl)cc3)c(C)nc21,7.3% (inactive),–
O=c1c2ccccc2c(-c2ccccc2)nn1Cc1ccccc1,1.4% (inactive),–
Cc1ccccc1NC(=S)Nc1cccc([N+](=O)[O-])c1,5.7% (inactive),–
CCOC(=O)CNC(=O)CSc1nnc(-c2cccc(OC)c2)n1CC,60.6% (active),67.7
CCCN(CC(=O)Nc1ccc(OC)c(OC)c1)CC(=O)Nc1ccc(F)c(F)c1F,-1.9% (inactive),–
CCN(CC)c1ccc2oc(=O)c(C)nc2c1,-81.6% (inactive),–
CCOC(=O)C1CCN(C(=O)C2(NC(=O)Nc3cccc(F)c3)CCCCC2)CC1,-6.4% (inactive),–
CC(C)NC(=O)C(=O)NCCCOC(C)C,-0.3% (inactive),–
CCN1CC=C2C(C#N)=C(N)C(C#N)(C#N)[C@H](c3ccoc3)[C@H]2C1,-20.7% (inactive),–
Oc1ccc(Br)cc1C=Nc1ccc2[nH]ncc2c1,75.6% (active),86.7
CC(=O)Oc1ccc2c(C)c(CC(C)O)c(=O)oc2c1 (centres undefined),119% (active),116
CCOc1ccc2cc(C#N)c(SCC(=O)OC)nc2c1,-89.9% (inactive),–
COc1ccc(CCNC(=O)Cn2c(=O)n(CC3CCCO3)c(=O)c3ccccc32)cc1OC (centres undefined),-0.7% (inactive),–
O=C(CN1CCN(S(=O)(=O)/C=C/c2ccccc2)CC1)Nc1ccc(N2CCOCC2)cc1,1.4% (inactive),–
O=C(CSc1nc2ccccc2o1)N/N=C/c1ccccc1C(=O)O,0.7% (inactive),–

Compound,inhibition,inhibition (retest duplicate average) [%]
CCCn1c(=O)c2c(C(F)(F)F)cc(-c3cccs3)nc2n(CCC)c1=O,1.9% (inactive),–
N=c1oc2ccccc2cc1C(=O)N/N=C/c1ccccc1,-6.4% (inactive),–
N#CC1=C(N)Oc2cc(O)ccc2C1C1CCCCC1 (centres undefined),120% (active),132
C/C(N)=C(/C#N)C(=O)COC(=O)C1CCN(C(=O)c2ccc(Cl)cc2)CC1,0.8% (inactive),–
Cc1cc(C)nc(SCc2cn3c(C)cc(C)nc3n2)n1,-4% (inactive),–
COC(=O)C1=CN(C)C=C(C(=O)OC)C1c1ccc(Cl)cc1Cl,60.9% (active),91.8
NC(=O)c1c(Nc2nc3c(F)cccc3s2)sc2c1CCCC2,104% (active),175
O=C(CNC(=O)OCc1ccccc1)Oc1cc2oc(=O)cc(-c3ccccc3)c2cc1Cl,78.7% (active),71.5
CCOC(=O)c1c(C)c(C(=O)NCCc2ccc(S(N)(=O)=O)cc2)c(C)n1CC,-1.6% (inactive),–
N/C(=N\OC(=O)CC1CCCCC1)c1ccccc1,3.7% (inactive),–
CC(=O)Nc1ccc(Sc2ccccc2C(=O)N2CCCC2)cn1,-3.9% (inactive),–
Nc1cccc(-c2cc(-c3ccccc3)nc(-c3cccc(N)c3)n2)c1,1.4% (inactive),–
CCCNC(=O)c1c(N)n(-c2ccc(S(N)(=O)=O)cc2)c2nc3ccccc3nc12,80.5% (active),104
COc1ccc2nc(N3CCCC(O)C3)c(C#N)cc2c1 (centres undefined),65% (active),72.9
Cc1ccc(C(=O)O)cc1NC(=O)c1ccc(Cn2nc(C)c(Cl)c2C)o1,-2.9% (inactive),–
c1ccc(-n2nnnc2-c2cccnc2)cc1,-4.7% (inactive),–
COc1ccc(-n2cnc3cc(C(=O)NC4CCCC4)ccc32)cc1,0.8% (inactive),–
CCC(C)(C)n1nnnc1C(c1cccs1)N1CCN(c2nc3ccccc3s2)CC1 (centres undefined),-1% (inactive),–
NC(=O)COc1ccc2c3c(c(=O)oc2c1)CCCCC3,-10.6% (inactive),–
CC(C)n1c(-c2ccncc2)n[nH]c1=S,-1.2% (inactive),–
COc1ccc(/C=C2\SC(=S)N(CC(=O)NNC(=O)c3ccncc3)C2=O)cc1,-217% (inactive),–
COc1ccc(Cc2nnc(NC(=O)c3cc(OC)c(OC)c(OC)c3)s2)cc1OC,-2% (inactive),–
CC(C)OCCCNC(=O)c1cc(Sc2ccc(F)cc2)nc2ccccc12,0.5% (inactive),–
CC(=O)c1cc(C#N)c(N2CCCCC2)nc1C,-1.4% (inactive),–

Compound,inhibition,inhibition (retest duplicate average) [%]
COc1ccc2c(c1)CCc1c(C(=O)N3CCCC3)noc1-2,-2.4% (inactive),–
N#Cc1ccc(Oc2ccc(C(F)(F)F)cc2NC(=O)c2ccc(F)cc2)cc1,-0.8% (inactive),–
COc1cc(C(=O)N2C(=O)c3cccc(N)c3C2=O)cc(OC)c1OC,87.1% (active),51.3
O=C(COC(=O)/C=C/c1ccc2c(c1)OCO2)NC1CCS(=O)(=O)C1 (centres undefined),0.9% (inactive),–
CN1CCNC(=O)C1CC(=O)N1CC=C(c2ccc(F)cc2)CC1 (centres undefined),-7.4% (inactive),–
C/C(N)=C(/C#N)C(=O)COC(=O)CNS(=O)(=O)c1ccc(C)cc1,-1.2% (inactive),–
COC(=O)Cc1c(C)c2ccc(OCC(=O)NCc3ccc4c(c3)OCO4)cc2oc1=O,-5.4% (inactive),–
O=C(Oc1c(-c2ccco2)oc2ccccc2c1=O)c1cccnc1,92.5% (active),70.6
O=C(c1ccc(C(F)(F)F)cc1)C1CCCN(C(=O)c2csnn2)C1 (centres undefined),5.6% (inactive),–
COc1cccc(C(=O)Nc2ccc(N3CCCC3)cc2)c1,5.7% (inactive),–
CN(C)c1nc(N)nc(Cn2nnc(-c3ccc(C(F)(F)F)cc3)n2)n1,1.3% (inactive),–
COc1ccc2c(CN3CCN(S(=O)(=O)c4cccs4)CC3)cc(=O)oc2c1,12.6% (inactive),–
COc1ccc(C(=O)N/N=C2\CCS(=O)(=O)c3ccc(F)cc32)cc1OC,-4.7% (inactive),–
O=c1[nH]c(=S)[nH]c2[nH]c(=S)[nH]c12,45.1% (inactive),–
CC(Sc1nc2ccccc2c(=O)n1Cc1ccco1)C(=O)c1ccccc1 (centres undefined),2.5% (inactive),–
COc1ccc(/C=N/NC(=O)c2cccc(C(F)(F)F)c2)cc1,1.4% (inactive),–
Cc1ccccc1NC(=O)c1nn(-c2ccc(F)c(F)c2)ccc1=O,3.1% (inactive),–
Cc1cc(C)c2nc3nc(C)cc(C)c3c(N)c2c1,60.1% (active),71.5
Cc1nc(C(=O)NCc2ccccc2)sc1C1(C)CC(c2cccnc2)=NO1 (centres undefined),0.2% (inactive),–
N#Cc1c(N)n(CCOC(=O)c2ccc(Cl)cc2)c2nc3ccccc3nc12,116% (active),152
CCN(CC)c1ccc2cc(C(=O)O)c(=O)oc2c1,77.6% (active),71.5
CCOC(=O)c1oc2c(CN3CCN(CCO)CC3)c(O)c(CC)cc2c(=O)c1-c1nc2ccccc2s1,47.8% (inactive),–
